System: Plasmodium falciparum
Test: GSK_TCMDC: Inhibition of Plasmodium falciparum 3D7 in whole red blood cells, using parasite LDH activity as an index of growth. Test compounds present at 2uM
Type: functional

| SMILES | Inhibition |
| --- | --- |
| O=C(/C=C/c1ccc(Cl)c(Cl)c1)N1CCN(C(=O)Nc2ccc(F)c(Cl)c2)CC1 | 97% |
| Cl.NC1=NC(c2ccccc2)N(OCc2ccccc2)C(N)=N1 (stereo unspecified) | 96% |
| Cl.Oc1cc(-c2nc(-c3ccccc3)[nH]c2-c2ccncc2)ccc1Cl | 96% |
| Nc1ncc(-c2cccc(F)c2)cc1-c1nc2cc(F)ccc2[nH]1.O=C(O)C(F)(F)F | 100% |
| Oc1ccccc1CN1CCC2(CCCN(Cc3ccccc3F)C2)C1 (stereo unspecified) | 98% |
| COc1ccc(CON2C(=N)N=C(N)NC2(C)C)cc1OC.Cl | 96% |
| N#Cc1cccc(COC(=O)C2=C(COc3ccccc3Cl)NC(=O)NC2c2c[nH]c3cnccc23)c1 (stereo unspecified) | 99% |
| CCC(C)NS(=O)(=O)c1ccc2nc(Nc3ccc(C)cc3)n(C3CCCCC3)c2c1 (stereo unspecified) | 97% |
| O=C(Nc1ccc(N2CCCN(Cc3cccc(F)c3)CC2)cc1)c1cccs1.O=C(O)C(F)(F)F | 96% |
| CCNc1cc(C)nc(Nc2ccc(C)cc2)n1 | 100% |
| COC(=O)c1ccc2nc(-c3ccc(C(=O)NC4CCN(Cc5ccccc5)CC4)s3)[nH]c2c1 | 99% |
| Cc1ccc(CN2CCN(c3cc4c(cc3Cl)CCN4C(=O)Cc3ccc(Cl)c(NC(=O)Nc4cccc(C#N)c4)c3)CC2)cc1 | 92% |
| CCCC(C)N(Cc1ccc(C(C)(C)C)cc1)C(=O)c1ccc(OC)cc1 (stereo unspecified) | 100% |
| CC(C)(C)c1ccc(C(=O)Nc2cccc(Nc3c(C(=O)NCc4cccc(C(F)(F)F)c4)cnc4c(O)cccc34)c2)cc1.O=C(O)C(F)(F)F | 83% |
| COc1ccc(CCN(C)CCOc2ccc(NC(=O)c3cc(SC)cc4c(=O)c5ccccc5[nH]c34)cc2)cc1OC | 87% |
| N#Cc1cccc(NC(=O)Nc2cccc(OC3CCN(Cc4ccccc4)CC3)c2)c1.O=C(O)C(F)(F)F | 100% |
| CNC(=O)c1cnc(Nc2ccc(N3CCN(C)CC3)cc2)nc1Nc1cccc(OC)c1.O=C(O)C(F)(F)F | 100% |
| Cc1csc(-c2nc(NCCc3c(C)noc3C)ncc2-c2ccsc2)n1 | 90% |

| SMILES | Inhibition |
| --- | --- |
| Cc1ccc(CNC(=O)[C@H](CCCN)Nc2cc(C)nc(Nc3ccccc3)n2)cc1.O=C(O)C(F)(F)F | 90% |
| CCN(CC)CCN(Cc1ccc(-c2ccc(C(F)(F)F)cc2)cc1)C(=O)Cn1c(SCc2ccc(F)c(F)c2F)nc(=O)c2c1CCC2.O=C(O)C(O)C(O)C(=O)O | 91% |
| COc1ccc(NC(=O)/C=C/c2ccccc2Cl)cc1OCCN1CCC(N2CCN(C)CC2)CC1 | 100% |
| Fc1ccc2[nH]c(-c3cccc(-c4ccc(CN5CCN(CCN6CCOCC6)CC5)cc4)c3)nc2c1.O=C(O)C(F)(F)F | 100% |
| O=C(NCC1CCC(CNCCCc2ccccc2)CC1)Nc1ccc(Cl)c(Cl)c1 (stereo unspecified) | 99% |
| O=C(Nc1ccc(-c2csc(-c3nc4ccccc4[nH]3)c2)cc1)Nc1ccsc1 | 100% |
| COc1cccc(COCC(O)CN(CCc2ccccn2)C(=O)c2ccccc2F)c1 (stereo unspecified) | 97% |
| CN1CCC(Oc2cc(NC(=O)Nc3ccc(-c4ccncc4)c(Cl)c3)ccc2Cl)CC1 | 99% |
| Oc1ccc(CCNc2nc(NCc3ccccc3-c3ccc(C(F)(F)F)cc3)nc(N3CCNCC3)n2)cc1 | 97% |
| O=C(/C=C/c1ccc(Cl)c(Cl)c1)NCCCCCN1CCC(NC(=O)c2ccc3ccccc3c2)CC1 | 87% |
| Cc1ccc(Nc2ccnc(Nc3ccc(C)c(F)c3)n2)cc1O.Cl | 100% |
| COc1ccc(CCn2c(=N)c(C(=O)NCc3ccccc3)cc3c(=O)n4cccc(C)c4nc32)cc1 | 100% |
| CN(c1ccc2c(c1)nc(NCc1ccccc1)n2C)c1ccnc(Nc2ccc(CS(C)(=O)=O)cc2)n1.Cl | 94% |
| O=C(Nc1cccc(-c2cccc(-c3nc4cc(F)ccc4[nH]3)c2)c1)Nc1ccc(F)c(F)c1F | 100% |
| FC(F)(F)c1ccc2[nH]c(-c3ccc(-c4ccc(CNCc5cnn(-c6ccccc6)n5)cc4)cc3)nc2c1.O=C(O)C(F)(F)F | 100% |
| Cc1cccc(Cn2c(Cc3ccccc3)nnc2Sc2ccc([N+](=O)[O-])c(C#N)c2)c1 | 91% |
| CN1CCN(CCc2ccc3nc(-c4csc(Cc5cc(Cl)ccc5OCc5ccccc5)n4)[nH]c3c2)CC1 | 100% |
| CN1CCC(N2CCN(c3ccc4c(=O)nc(CCc5cccc(F)c5F)n(CC(=O)N(C)Cc5ccc(-c6ccc(C(F)(F)F)cc6)cc5)c4n3)CC2)CC1.O=C(O)C(O)C(O)C(=O)O | 100% |
